# The list is not random: actives were taken first. Their share in the collection is about 16%.
# uPA surface inh = qHTS for Inhibitors of Cell Surface uPA Generation; cell surface uPA generation assay, qHTS; Potency, µM (top dose mostly 38.3 µM), without a hit: at the top dose activity change, negative = inhibition, hits mostly inhibitors; actives 0.31% (n = 330,000); AID 540303, 2011; active means well fitted inhibition curve with a large enough effect; inconclusive means small, poorly fitted or top-dose-only effect; inactive means no such curve, though single readings can be large or run the other way; tested in mouse RAW 264.7 cells; further: potency means the concentration at half of the fitted maximal effect; on the % scale 0 is the no-effect control and ±100 the full control effect; nearly all actives have a fitted effect of over 55% in size
# TDP1 inh = qHTS Assay for Inhibitors of Tyrosyl-DNA Phosphodiesterase (TDP1); actives 0.28% (n = 350,000); recombinant TDP1, AlphaScreen DNA substrate cleavage; AID 485290, 2010; Tyrosyl-DNA phosphodiesterase 1 (Homo sapiens), Q9NUW8; Potency, µM (highest dose often 130 µM), for the others: top-dose activity change, negative = inhibition, actives largely listed as inhibitors; further: potency means the concentration at half of the fitted maximal effect; on the % scale 0 is the no-effect control and ±100 the full control effect; nearly all actives have a fitted effect of over 40% in size
# Target sequence (Q9NUW8 whole entry, looked up): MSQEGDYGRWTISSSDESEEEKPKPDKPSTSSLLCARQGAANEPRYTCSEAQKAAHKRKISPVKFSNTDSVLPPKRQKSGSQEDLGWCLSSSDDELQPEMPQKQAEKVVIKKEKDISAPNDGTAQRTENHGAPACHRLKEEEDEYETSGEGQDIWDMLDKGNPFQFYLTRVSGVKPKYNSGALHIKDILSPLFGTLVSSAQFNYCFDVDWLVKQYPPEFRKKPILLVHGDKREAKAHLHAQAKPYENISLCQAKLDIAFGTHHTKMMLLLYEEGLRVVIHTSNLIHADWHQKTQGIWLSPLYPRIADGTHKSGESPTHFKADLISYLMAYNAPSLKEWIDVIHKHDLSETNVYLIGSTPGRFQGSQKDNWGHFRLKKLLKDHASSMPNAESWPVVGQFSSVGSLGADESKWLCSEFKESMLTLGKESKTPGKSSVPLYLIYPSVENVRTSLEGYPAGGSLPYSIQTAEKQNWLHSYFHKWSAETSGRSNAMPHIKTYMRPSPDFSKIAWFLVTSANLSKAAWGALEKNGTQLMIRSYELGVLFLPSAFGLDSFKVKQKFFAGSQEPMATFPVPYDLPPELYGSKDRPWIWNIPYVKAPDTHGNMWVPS
#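 Here, a 5' biotin and 3' phosphotyrosine-FITC DNA oligonucleotide reports Tdp1 activity: intact substrate bridges AlphaScreen beads, while cleavage leaves a 3' phosphate and drops signal. All incubations at room temperature.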
# miR-21 act = qHTS Assay for Modulators of miRNAs and/orActivators of miR-21 | HeLa miR-21 FLuc reporter, luciferase, 48 h | Potency, µM (titrated, usually from 38.3 µM), inactives show top-dose activity change, positive = activation, hits mostly activators | 340,000 tested, under 10 active | AID 2288, 2010;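 further: % of control where 0% means no effect; miR-21 action dims this reporter so a rising signal means less miR-21 action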
#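 Luminescence from a firefly luciferase reporter carrying a miR-21 binding site downstream, stably expressed under a CMV promoter in HeLa cells that make miR-21 endogenously, reports miRNA modulation after 48 h compound exposure up to approximately 40uM final.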
# TDP1 cell noCPT = qHTS for Inhibitors of human tyrosyl-DNA phosphodiesterase 1 (TDP1): qHTS in cells in absence of CPT; DT40 Tdp1-/- hTDP1 cells, no CPT, ATP luminescence, 48 h; Potency, µM (doses to about 46.2 µM), for the others: at the highest dose activity change, negative = growth inhibition, most hits filed as inhibitors; actives 15% (n = 420,000); further: potency means the concentration at half of the fitted maximal effect; on the % scale 0 is the no-effect control and ±100 the full control effect; nearly all actives have a fitted effect of over 55% in size
#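 Luminescent ATP content (CellTiter-Glo) served as the growth readout. Knockout chicken DT40 cells expressing human TDP1 were exposed to compounds without camptothecin for a minimum 48 hr at 37 °C.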
# DT40 TDP1 CPT = qHTS for Inhibitors of human tyrosyl-DNA phosphodiesterase 1 (TDP1): qHTS in cells in presence of CPT; chicken DT40 Tdp1-/-;hTDP1 cells + 20 nM CPT, ATP luminescence, 48 h; Potency, µM (highest dose often 46.2 µM), for the others: at the top dose activity change, negative = growth inhibition, most hits filed as inhibitors; actives 12% (n = 420,000); further: potency means the concentration at half of the fitted maximal effect; on the % scale 0 is the no-effect control and ±100 the full control effect; nearly all actives have a fitted effect of over 55% in size
#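 Chicken DT40 Tdp1-/- cells stably complemented with human TDP1 were seeded at 400 cells/well in medium containing 20 nM camptothecin, exposed to pin-transferred compounds, and grown at 37 °C for at least 48 hr. Viability was read as ATP luminescence.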
# * marks the source's active call; other numbers are inactive results; ? = inconclusive; · = no result given; [ ] = dose if it differs, or a comment. Unless noted, the call rests on the fitted dose curve; in most records, active means well fitted curve in the direction sought with a large enough effect; inconclusive means small, poorly fitted or top-dose-only effect, or another doubt; inactive means no such curve, though single readings can be large; an effect the other way counts as inactive or inconclusive.
SMILES,uPA surface inh,TDP1 inh,miR-21 act,TDP1 cell noCPT,DT40 TDP1 CPT
Cc1cc(N(C)C)cc(C)c1/C=C/c1ccnc2ccccc12,·,·,·,11.2µM*,14.1µM*
O=S(=O)(c1ccc(Cl)nc1)N1CCCc2ccccc21,-3.6%,-2.6%,-8.3%,?,-16.4%
CC(C)NC[C@@H](O)COc1ccc(CCOCC2CC2)cc1,·,3.1%[56.1 µM],·,-10.4%,11.2%
CCN(CC)c1ccc(NC(=O)CCS(=O)(=O)c2cccc3nsnc23)c(C)c1,-3.7%,0.0%,3.1%,?,?
COc1ccc(C(c2nnnn2C2CCCCC2)N2CCN(c3ccc(OC)cc3)CC2)cc1 (configuration not stated),11.9%,11.9%,7.0%,16.4µM*,23.1µM*
CCOc1ccc(Nc2nc3cc(Cl)c(Cl)cc3nc2-n2nc(C)cc2C)cc1,·,-5.0%,0.4%,3.8%,2.9%
CCOc1ccc2ccccc2c1/C=N/NC(=O)c1cc(C)[nH]n1,-0.2%,·,-4.0%,8.8%,-4.2%
CCOC(=O)Cc1ccc(NC(=O)c2ccc(C(C)(C)C)cc2)cc1,-15.2%,2.3%,?,14.6µM*,18.4µM*
CC1(C)CC(=O)C2=C(C1)N(CC1CCCO1)C(=O)NC2(C(F)(F)F)C(F)(F)F (configuration not stated),-7.7%,-2.2%,-1.0%,-6.2%,0.3%
COc1ccc(S(=O)(=O)N(CC(=O)NCCSc2ccccn2)c2ccccc2)cc1,1.9%,·,15.5%,?,?
C=CCn1c2ccccc2c2nnc(SCCCn3c(=O)[nH]c4ccccc43)nc21,-2.3%,5.3%,16.5%,13µM*,?
Cc1ccccc1C(=O)Nc1ccccc1C(=O)NCc1ccccc1,-3.6%,-2.1%,11.4%,18.4µM*,?
Cc1cc(C)nc(NS(=O)(=O)c2ccccc2)n1,7.0%,2.9%,-0.1%,-1.1%,-5.8%
CCN(CC)CCCNC(=O)CN1C(=O)CSc2ccc(S(=O)(=O)N3CCOCC3)cc21,12.4%,-2.6%,-8.0%,6.8%,2.7%
CCOC(=O)Cn1c(-c2cccnc2Cl)nc2cc(Cl)c(Cl)cc21,·,4.7%,-0.8%,-9.7%,-17.6%
O=[N+]([O-])c1ccc(N2CCN(c3ccc(F)cc3)CC2)cc1,-1.1%,·,-17.4%,-12.5%,-4.9%
O=C(CNc1cccc2ccccc12)N/N=C/C(Br)=C/c1ccccc1,-21.5%,9.0%,19.4%,10µM*,11.6µM*
Cc1cccc(OC(=O)c2cc(-c3ccc4c(c3)OCCO4)on2)c1,·,-5.7%,16.5%,-16.0%,-14.9%
COc1ccc(C(c2nnnn2C2CCCC2)N2CCC(C)CC2)cc1 (configuration not stated),13.5%,1.0%,-17.0%,23.1µM*,?
Cc1ccc(C(=O)COC(=O)c2ccco2)cc1C,-3.7%,1.0%,-19.4%,10.4%,12.6%
Cc1cc(C(=O)N/N=C/c2c(C)n(C)c3ccccc23)n[nH]1,5.5%,3.8%,-23.1%,?,18.8%
Cc1nn(CCC(=O)NCc2ccc(N(C)C)cc2)c(=O)c2nn(-c3ccccc3)c(C)c12,5.1%,2.3%,-1.1%,10.0%,-2.2%
Cc1ccc(-c2nnc(Nc3ccc(S(N)(=O)=O)cc3)c3ccccc23)cc1S(=O)(=O)N1CCCCC1,·,-1.3%[12.3 µM],-6.1%,-0.2%,-17.6%
COc1ccc(-c2[nH]c(-c3ccc(Cl)cc3)nc2SCC(=O)Nc2nccs2)cc1,?,-2.6%,17.9%,23.1µM*,16.4µM*
COc1ccc(OC)c2[nH]c(=O)c(CCNC(=O)c3cc4ccccc4o3)cc12,-11.3%,2.1%,-6.6%,?,14.6µM*
SMILES,uPA surface inh,TDP1 inh,miR-21 act,TDP1 cell noCPT,DT40 TDP1 CPT
Cc1nnc(NC(=O)CC(CN(C)S(=O)(=O)c2ccccc2)c2ccccc2)s1 (configuration not stated),5.8%,0.0%,6.2%,-21.2%,-14.0%
CC1CC(C)(C)CC2(C1)NC(=O)N(CC(=O)N1CCN(Cc3ccc(C#N)cc3)CC1)C2=O (configuration not stated),?,-0.9%,·,5.17µM*,8.2µM*
CCCCCCCCN1C(=O)[C@H](CC(=O)N2CCN(C(=O)C3CC3)CC2)C[C@@]2(C(=O)OC)CCCCC=C12,·,·,·,16.4µM*,?
C=CCN1C(=O)/C(=C2/Sc3ccc(OC)cc3N2C)SC1=Nc1cccc(O)c1,-0.1%,-3.6%,3.2%,?,-29.9%
Cc1cc(C)n(-c2ccc(C(=O)Nc3cccc(S(=O)(=O)N(C)C)c3)cc2)n1,-9.1%,1.9%,24.5%,1.64µM*,1.84µM*
CCn1c(=O)c2sccc2n2c(CCCC(=O)Nc3ccc(Oc4ccccc4)cc3)nnc12,·,7.7%,-11.4%,14.6µM*,?
COc1ccc(CCNC(=O)c2nc(SCc3ccc(F)cc3)ncc2Cl)cc1OC,·,0.0%,25.3%,?,20.6µM*
O=C(c1ccc2c(c1)N(Cc1ccccc1)C(=O)c1ccccc1S2(=O)=O)N1CCN(c2ccccn2)CC1,·,6.9%,29.8%,20.6µM*,?
CCOc1ccc2nc(NC(=O)Cn3[nH]c(=O)c4ccccc4c3=O)sc2c1,-8.2%,5.5%,-56.0%,23.1µM*,23.1µM*
Cc1cccc(NC(=O)CC2SC(=NC3CCCCC3)NC2=O)c1 (configuration not stated),-4.7%,4.3%,-4.8%,?,?
O=C(NCC1CCCO1)C(c1cccs1)N(C(=O)c1ccc(-c2ccccc2)[nH]1)C1CCCC1 (configuration not stated),-8.6%,-2.3%,-2.1%,?,-27.0%
CC(=O)c1ccc(Sc2nnnn2-c2ccccc2)c([N+](=O)[O-])c1,-12.5%,0.0%,12.6%,2.31µM*,2.59µM*
COc1ccc(C(=O)CCN2CCCC(C)C2)cc1 (configuration not stated),-8.9%,·,0.1%,?,23.1µM*
COc1ccc(C(=O)Nc2cccc(OC(=O)c3ccc(C)c(C)c3)c2)cc1,-7.4%,0.0%,-3.4%,23.1µM*,-74.9%
CC(C)CN(C(=O)c1ccc(Br)o1)C1CCS(=O)(=O)C1 (configuration not stated),-3.0%,1.2%[0.505 µM],·,2.2%,0.7%
COc1ccc(OCCOCC(O)CN2CCOCC2)cc1 (configuration not stated),-0.5%,5.2%,0.1%,0.6%,-2.2%
COC(=O)CNc1c(-c2ccccc2)nc2ccc(Br)cn12,-9.4%,6.6%,-14.3%,?,?
Cc1nc2ccccc2n1CCCOc1ccccc1,-2.4%,5.5%,-28.1%,23.1µM*,?
NS(=O)(=O)c1ccc(NC(CNS(=O)(=O)c2ccccc2)c2ccccc2)cc1 (configuration not stated),-1.2%,3.4%,4.8%,-7.8%,-29.1%
Cn1nnnc1Sc1ccc([N+](=O)[O-])cc1Cl,-19.8%,-5.0%,10.6%,-9.0%,4.4%
Cc1csc(NC(=O)CSc2nnc(C)n2Cc2ccco2)n1,-4.8%,0.0%,-2.7%,0.3%,-3.0%
